Laboratory results: PubChem BioAssay AID1159580 (chemical genetic matrix, 2015)
Where “and” joins values, the source holds several entries; their conditions need not be identical. Equal values may be shown once. The campaign covered roughly 5,500 compounds. About 2,000 (36%) were called active. Roughly 18% stayed inconclusive and do not appear here. No stated cut-off is given here; in the data, active means normalized growth mostly below about 0.91 (no sharp cut-off); inconclusive means no clear call, values can overlap the other calls; inactive means mostly above about 0.92. The list shows a part of the results.

Test: chemical genetic growth profiling, strain panel (AID 1159580);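 further: tested at 20 µM; growth read once vehicle control cultures reached saturation at 30 °C; 1 = growth at the plate median or of vehicle wells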
Conditions: S. cerevisiae deletion strains, growth OD

Measured: normalized growth

O=C1C=CC(=C(c2ccc(O)cc2)c2ccc(O)cc2)C=C1
inactive: locus YAL013W, strain DEP1, stronger effect = lower value 0.985 | locus YAL021C, strain ccr4, stronger effect = lower value 1 | locus YAL026C, strain drs2, stronger effect = lower value 0.972 | locus YAL030W, strain snc1, stronger effect = lower value 1 | locus YBL061C, strain skt5, stronger effect = lower value 0.982 | locus YBR009C, strain hhf1, stronger effect = lower value 0.981 | locus YBR021W, strain FUR4, stronger effect = lower value 0.992 | locus YBR023C, strain chs3, stronger effect = lower value 0.968 | locus YBR171W, strain sec66, stronger effect = lower value 0.968 | locus YBR229C, strain ROT2, stronger effect = lower value 0.991 | locus YBR231C, strain swc5, stronger effect = lower value 0.987 | locus YBR279W, strain paf1, stronger effect = lower value 0.99 | locus YCL011C, strain gbp2, stronger effect = lower value 0.972 | locus YCL016C, strain dcc1, stronger effect = lower value 1.01 | locus YCL029C, strain bik1, stronger effect = lower value 0.99 | locus YCL069W, strain vba3, stronger effect = lower value 0.959 | locus YCR088W, strain abp1, stronger effect = lower value 0.975 | locus YDL005C, strain med2, stronger effect = lower value 0.977 | locus YDL035C, strain GPR1, stronger effect = lower value 1 | locus YDL040C, strain nat1, stronger effect = lower value 0.991 | locus YDL074C, strain BRE1, stronger effect = lower value 1.06 | locus YDL101C, strain DUN1, stronger effect = lower value 1 | locus YDL134C, strain PPH21, stronger effect = lower value 0.998 | locus YDL185W, strain tfp1, stronger effect = lower value 1 | locus YDL192W, strain arf1, stronger effect = lower value 0.982 | locus YDR001C, strain nth1, stronger effect = lower value 0.975 | locus YDR069C, strain doa4, stronger effect = lower value 0.952 | locus YDR101C, strain arx1, stronger effect = lower value 0.995 | locus YDR137W, strain rgp1, stronger effect = lower value 0.988 | locus YDR150W, strain NUM1, stronger effect = lower value 1.01 | locus YDR159W, strain sac3, stronger effect = lower value 0.972 | locus YDR162C, strain NBP2, stronger effect = lower value 1.01 | locus YDR195W, strain ref2 0.927 | locus YDR297W, strain sur2, stronger effect = lower value 0.987 | locus YDR318W, strain mcm21, stronger effect = lower value 0.982 | locus YDR334W, strain swr1, stronger effect = lower value 0.962 | locus YDR335W, strain msn5, stronger effect = lower value 0.968 | locus YDR388W, stronger effect = lower value 0.972 | locus YDR392W, strain spt3, stronger effect = lower value 0.986 | locus YDR502C, strain sam2, stronger effect = lower value 1 | locus YEL003W, strain gim4, stronger effect = lower value 0.974 | locus YEL037C, strain rad23, stronger effect = lower value 0.973 | locus YEL061C, strain CIN8 (second series), stronger effect = lower value 0.938 | locus YEL061C, strain CIN8, stronger effect = lower value 1.01 | locus YER015W, strain faa2, stronger effect = lower value 0.99 | locus YER016W, strain bim1, stronger effect = lower value 0.983 | locus YER110C, stronger effect = lower value 0.976 | locus YER111C, strain swi4, stronger effect = lower value 0.969 | locus YER155C, strain BEM2 (second series), stronger effect = lower value 1.01 | locus YER155C, strain BEM2, stronger effect = lower value 0.997 | locus YER167W, strain BCK2, stronger effect = lower value 0.993 | locus YFR010W, strain ubp6, stronger effect = lower value 0.945 | locus YGL078C, strain dbp3, stronger effect = lower value 0.994 | locus YGL086W, strain mad1, stronger effect = lower value 0.986 | locus YGL167C, strain pmr1, stronger effect = lower value 0.994 | locus YGL173C, strain kem1, stronger effect = lower value 0.98 | locus YGL227W, strain vid30, stronger effect = lower value 0.971 | locus YGL240W, strain doc1, stronger effect = lower value 0.983 | locus YGL248W, strain PDE1, stronger effect = lower value 0.991 | locus YGL253W, strain hxk2, stronger effect = lower value 0.967 | locus YGR078C, strain PAC10, stronger effect = lower value 1.03 | locus YGR135W, strain pre9, stronger effect = lower value 1 | locus YGR229C, strain SMI1, stronger effect = lower value 1.02 | locus YGR252W, strain gcn5, stronger effect = lower value 0.97 | locus YHR013C, strain ard1, stronger effect = lower value 0.985 | locus YHR027C, strain rpn1, stronger effect = lower value 1 | locus YHR030C, strain SLT2, stronger effect = lower value 0.994 and 1.04 | locus YHR079C, strain IRE1 (second series), stronger effect = lower value 0.989 | locus YHR079C, strain IRE1, stronger effect = lower value 1.05 | locus YHR094C, strain hxt1, stronger effect = lower value 0.989 | locus YHR129C, strain ARP1, stronger effect = lower value 0.994 | locus YHR142W, strain chs7, stronger effect = lower value 0.962 | locus YHR200W, strain rpn10, stronger effect = lower value 0.988 | locus YIL066C, strain RNR3, stronger effect = lower value 0.992 | locus YIL073C, strain SPO22, stronger effect = lower value 0.976 | locus YIL125W, strain kgd1, stronger effect = lower value 0.995 | locus YIR030C, strain dcg1, stronger effect = lower value 0.986 | locus YJL092W, strain hpr5, stronger effect = lower value 0.953 | locus YJL095W, strain BCK1 (second series), stronger effect = lower value 0.975 | locus YJL095W, strain BCK1, stronger effect = lower value 1.03 and 1.02 | locus YJL115W, strain asf1, stronger effect = lower value 0.966 | locus YJL129C, strain trk1, stronger effect = lower value 0.965 | locus YJL134W, strain LCB3, stronger effect = lower value 0.994 | locus YJL154C, strain vps35, stronger effect = lower value 0.98 | locus YJL164C, strain tpk1, stronger effect = lower value 1 | locus YJL166W, strain qcr8, stronger effect = lower value 0.984 | locus YJL168C, strain set2, stronger effect = lower value 0.98 | locus YJL187C, strain SWE1 (second series), stronger effect = lower value 0.998 | locus YJL187C, strain SWE1, stronger effect = lower value 0.993 | locus YJR043C, strain POL32, stronger effect = lower value 1.04 | locus YJR066W, strain TOR1, stronger effect = lower value 0.979
